DT40 TDP1 no CPT: qHTS for Inhibitors of human tyrosyl-DNA phosphodiesterase 1 (TDP1): qHTS in cells in absence of CPT; DT40 Tdp1-/- hTDP1 cells, no CPT, ATP luminescence, 48 h; Potency, µM (titrated, usually from 46.2 µM), inactives show at the highest dose activity change, negative = growth inhibition, hits mostly inhibitors; 15% of 420,000 active; AID 686978, 2013; note: % is set by controls: 0 for no effect and ±100 for the full control effect; nearly all actives have a fitted effect of over 55% in size
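Growth of hTDP1-complemented DT40 Tdp1-knockout cells is measured by ATP luminescence after at least 48 hr compound exposure at 37 °C, with DMSO substituting for the 20 nM CPT used in the parallel screen.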
TDP1 cell CPT: DT40-hTDP1 cell growth loss with CPT | chicken DT40 Tdp1-/-;hTDP1 cells + 20 nM CPT, ATP luminescence, 48 h | Potency, µM (doses to about 46.2 µM), without a hit: at the top dose activity change, negative = growth inhibition, most hits filed as inhibitors | 12% of 420,000 active | AID 686979; note: % is set by controls: 0 for no effect and ±100 for the full control effect; nearly all actives have a fitted effect of over 55% in size
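Chicken DT40 Tdp1-/- cells stably complemented with human TDP1 were seeded at 400 cells/well in medium containing 20 nM camptothecin, exposed to pin-transferred compounds, and grown at 37 °C for at least 48 hr. Viability was read as ATP luminescence.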
ClpP mod: qHTS Assay for Activators of ClpP. Potency, µM (highest dose often 57.5 µM), for inactives: at the highest dose activity change, negative = active. 1.9% of 340,000 active. ATP-dependent Clp protease proteolytic subunit (Bacillus subtilis (strain 168)), P80244. purified B. subtilis ClpP, FRET peptide cleavage, 20 min; active = well fitted falling curve with a large enough effect; inconclusive = small, poorly fitted or top-dose-only effect; inactive = no such curve, though single readings can be large or run the other way; note: the source files actives as falling curves though it sought activators and does not explain the sign; nearly all actives have a fitted effect of over 65% in size
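FRET quenching reversal measured ClpP activation: 10 microg/mL B. subtilis ClpP at pH 8 with the FRET-FV decapeptide, read at 430 nm after 320 nm excitation. The 20-min minus 0-min signal was scaled between DMSO/no-enzyme wells and ADEP (5.8 microM final).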
TDP1 inh: blocks human tyrosyl-DNA phosphodiesterase 1; Q9NUW8; recombinant TDP1, AlphaScreen DNA substrate cleavage; Potency, µM (series often up to 130 µM), for inactives: at the top dose activity change, negative = inhibition, actives largely listed as inhibitors; 0.28% of 350,000 active; note: % is set by controls: 0 for no effect and ±100 for the full control effect; nearly all actives have a fitted effect of over 40% in size
Target sequence (Q9NUW8 whole entry, looked up): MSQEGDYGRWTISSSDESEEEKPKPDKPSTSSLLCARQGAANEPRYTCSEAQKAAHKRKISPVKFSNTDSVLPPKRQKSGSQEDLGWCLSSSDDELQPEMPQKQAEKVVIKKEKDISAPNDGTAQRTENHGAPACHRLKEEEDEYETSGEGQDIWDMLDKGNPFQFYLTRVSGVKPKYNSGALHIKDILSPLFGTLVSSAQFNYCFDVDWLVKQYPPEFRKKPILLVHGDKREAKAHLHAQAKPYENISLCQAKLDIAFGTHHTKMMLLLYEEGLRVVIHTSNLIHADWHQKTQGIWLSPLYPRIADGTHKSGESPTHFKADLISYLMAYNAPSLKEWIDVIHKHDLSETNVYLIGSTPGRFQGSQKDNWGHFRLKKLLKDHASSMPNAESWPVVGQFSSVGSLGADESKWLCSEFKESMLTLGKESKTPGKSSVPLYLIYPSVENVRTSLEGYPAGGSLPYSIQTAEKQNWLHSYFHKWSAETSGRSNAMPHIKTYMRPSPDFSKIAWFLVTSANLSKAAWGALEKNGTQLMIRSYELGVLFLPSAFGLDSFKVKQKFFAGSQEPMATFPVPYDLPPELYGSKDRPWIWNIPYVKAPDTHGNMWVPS
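Enzyme-compound mixtures sat 15 min at room temperature, followed by a 5 min reaction with 15 nM final substrate and 10 min with AlphaScreen beads. Recombinant human Tdp1 was used at 1 nM final.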
* marks the source's active call; other numbers are inactive results; ! = not confirmed by another sample; [ ] = another dose, or the depositor's remark. Only some compounds are listed: those with a hit (about 17% of all), similar ones and a draw of the others. Unless noted, calls come from the whole dose curve; as a rule, active = well fitted curve in the direction sought with a large enough effect; inconclusive = small, poorly fitted or top-dose-only effect, or another doubt; inactive = no such curve, though single readings can be large; an effect the other way counts as inactive or inconclusive. Potency is the fitted concentration of half-maximal effect.

Results for Cc1nc2ccn(Cc3ccccc3)c(=O)c2cc1C(=O)NCc1ccccc1F ?
DT40 TDP1 no CPT: inconclusive; TDP1 cell CPT: inconclusive; ClpP mod: 4%; TDP1 inh: 5%

Results for Fc1ccc(-n2ncc3c(Nc4cccc(Cl)c4)ncnc32)cc1 ?
DT40 TDP1 no CPT: inconclusive; TDP1 cell CPT: inconclusive; ClpP mod: -1%; TDP1 inh: 3%

Results for CC(C)n1c(N2CCN(C(=O)NCc3ccccc3)CC2)nc2ccccc21 ?
DT40 TDP1 no CPT: 23µM*; TDP1 cell CPT: inconclusive; ClpP mod: 2%; TDP1 inh: 4%

How did CCN(CC)Cc1c(O)ccc2c(=O)c(-c3ccccc3OC)coc12 do in these assays?
DT40 TDP1 no CPT: -5%; TDP1 cell CPT: 0%; ClpP mod: 0%

How did CC(C)c1cnc2c(c1SCC(=O)N1CCCCC1)c(=O)n(C)c(=O)n2C do in these assays?
DT40 TDP1 no CPT: inconclusive; TDP1 cell CPT: 23µM*; ClpP mod: -12%; TDP1 inh: 8%

What do the screens show for `Nc1c(C(=O)Nc2ccc(Br)cc2)sc2nc(N3CCOCC3)c3c(c12)CCCC3`?
DT40 TDP1 no CPT: inconclusive; TDP1 cell CPT: 21µM*; ClpP mod: 4%

Results for CCOC(=O)c1sc(NC(=O)C2CC2)cc1C ?
DT40 TDP1 no CPT: inconclusive; TDP1 cell CPT: inconclusive; ClpP mod: -8%; TDP1 inh: 3%

How did Cc1onc(-c2ccccc2)c1C(=O)N1CCCN2C(=O)c3ccccc3C21 (centres undefined) do in these assays?
DT40 TDP1 no CPT: -4%; TDP1 cell CPT: 15%; ClpP mod: -1%; TDP1 inh: 1%

How did Fc1c(F)c(-n2nnc3ccccc32)c(F)c(F)c1Cl do in these assays?
DT40 TDP1 no CPT: -20%; TDP1 cell CPT: 0%; ClpP mod: -1%

Results for CN(C(=O)c1cccc(NC(=O)Cc2ccc(NC(=O)C3CCN(S(=O)(=O)c4cccc([N+](=O)[O-])c4)CC3)cc2)c1)C1CCCC1 ?
DT40 TDP1 no CPT: inconclusive; TDP1 cell CPT: inconclusive; ClpP mod: -5%

How did CCOCCCn1c(=S)[nH]c2cc(C(=O)NC3CCCC(C)C3C)ccc2c1=O (centres undefined) do in these assays?
DT40 TDP1 no CPT: 0%; TDP1 cell CPT: -25%; ClpP mod: 0%; TDP1 inh: 0%

What do the screens show for `CC(C)c1ccc(NC(=O)N2c3ccccc3Sc3ccccc32)cc1`?
DT40 TDP1 no CPT: inconclusive; TDP1 cell CPT: inconclusive; ClpP mod: -1%

What do the screens show for `CCOC(=O)C1CCN(C(=O)c2ccc(Cl)c(S(=O)(=O)N3CCCC3)c2)CC1`?
DT40 TDP1 no CPT: -30%; TDP1 cell CPT: -27%; ClpP mod: 1%; TDP1 inh: 5%

What do the screens show for `CCC(=O)Nc1ccc(C(=O)OCc2ccccc2)cc1`?
DT40 TDP1 no CPT: -1%; TDP1 cell CPT: -20%; ClpP mod: 0%; TDP1 inh: -5%

Results for Cc1ccccc1N=C(N)Nc1ccccc1C ?
DT40 TDP1 no CPT: inconclusive; TDP1 cell CPT: 27µM*!; ClpP mod: 0%; TDP1 inh: 3%

What do the screens show for `COc1ccc(-n2c(=O)c3sc4ccccc4c3n(CC(=O)Nc3ccccc3F)c2=O)cc1`?
DT40 TDP1 no CPT: -2%; TDP1 cell CPT: -5%; ClpP mod: -23%; TDP1 inh: 4%

How did COCCNC(=O)C1Cc2c(-c3ccc(NC(C)=O)cc3)ccnc2O1 (centres undefined) do in these assays?
DT40 TDP1 no CPT: inconclusive; TDP1 cell CPT: inconclusive; ClpP mod: 4%

What do the screens show for `CCN(Cc1nc(-c2ccc(OC)cc2)oc1C)S(=O)(=O)c1ccc(C)cc1`?
DT40 TDP1 no CPT: inconclusive; TDP1 cell CPT: inconclusive; ClpP mod: -17%; TDP1 inh: -4%

How did CCOc1ccc2nc(N/C(N)=N/C(=S)Nc3cccc(C)c3)nc(C)c2c1 do in these assays?
DT40 TDP1 no CPT: 21µM*; TDP1 cell CPT: 18µM*; ClpP mod: inconclusive; TDP1 inh: 2%

How did CCCCn1c(N)c(N(CC(C)C)C(=O)CSc2nnc(C)n2-c2ccccc2)c(=O)[nH]c1=O do in these assays?
DT40 TDP1 no CPT: 25%; TDP1 cell CPT: -15%; ClpP mod: 2%

What do the screens show for `COCCNC(=O)/C(C#N)=C/c1c(N2CCN(c3ccc(OC)cc3)CC2)nc2c(C)cccn2c1=O`?
DT40 TDP1 no CPT: 23µM*; TDP1 cell CPT: 23µM*

How did CCCSCCCNC(=O)C1CCN(c2nc3ccccc3nc2C(F)(F)F)CC1 do in these assays?
DT40 TDP1 no CPT: 16µM*; TDP1 cell CPT: 21µM*; ClpP mod: 8%; TDP1 inh: -3%

How did COc1ccc2c(c1OC)CCC2=O do in these assays?
DT40 TDP1 no CPT: -8%; TDP1 cell CPT: 26%; ClpP mod: 28µM*; TDP1 inh: 5%

Results for CC(=O)c1sc(NC(=O)CCS(=O)(=O)c2ccc(F)cc2)nc1C ?
DT40 TDP1 no CPT: 2.9µM*; TDP1 cell CPT: 2.6µM*; ClpP mod: -10%

How did CC1Cc2c([nH]c3ccccc23)C(=O)N1 (centres undefined) do in these assays?
DT40 TDP1 no CPT: -10%; TDP1 cell CPT: -8%; ClpP mod: 2%

What do the screens show for `Cc1ccccc1Oc1cc(NC(=O)Cn2cnc([N+](=O)[O-])c2)cc([N+](=O)[O-])c1`?
DT40 TDP1 no CPT: inconclusive; TDP1 cell CPT: 16µM*; ClpP mod: 0%; TDP1 inh: 3%

How did Cc1cccc(N2CCN(S(=O)(=O)c3cc(C(=O)Nc4ccc(Oc5ccccc5)cc4)ccc3F)CC2)c1C do in these assays?
DT40 TDP1 no CPT: inconclusive; TDP1 cell CPT: 5.2µM*; ClpP mod: 0%; TDP1 inh: 5%

Results for CCC(C)c1ccc2oc(-c3ccc(NC(=O)Cn4cnc5c(=O)n(C)c(=O)n(C)c54)cc3)nc2c1 (centres undefined) ?
DT40 TDP1 no CPT: 15µM*; TDP1 cell CPT: 21µM*; ClpP mod: 11µM*; TDP1 inh: 4%

What do the screens show for `Cc1cccc(-c2nnn3c2nc(NCc2ccccc2)c2ccccc23)c1`?
DT40 TDP1 no CPT: 21µM*; TDP1 cell CPT: inconclusive; ClpP mod: -22%; TDP1 inh: -6%

How did O=C(Nc1ccc(N2CCOCC2)c(S(=O)(=O)Nc2ccccc2Cl)c1)c1ccc(=O)[nH]n1 do in these assays?
DT40 TDP1 no CPT: 16µM*; TDP1 cell CPT: inconclusive; ClpP mod: -3%

What do the screens show for `O=C(NCc1cccnc1)c1c[nH]c2cc3c(cc2c1=O)OCCO3`?
DT40 TDP1 no CPT: 5.8µM*; TDP1 cell CPT: 10µM*; ClpP mod: -23%; TDP1 inh: 0%

What do the screens show for `Cc1noc(NS(=O)(=O)c2ccc(NC(=O)COc3ccccc3Br)cc2)c1C`?
DT40 TDP1 no CPT: inconclusive; TDP1 cell CPT: inconclusive; ClpP mod: -15%; TDP1 inh: -1%[12.3 µM]

How did O=C(COC(=O)/C=C/c1ccc(F)cc1)NCc1ccco1 do in these assays?
DT40 TDP1 no CPT: 5%; TDP1 cell CPT: 10%; TDP1 inh: 8%

High-throughput results deposited in PubChem BioAssay by National Center for Advancing Translational Sciences (NCATS).
